{"source": "paper PMC10726135", "about": "“HNF4α isoforms regulate the circadian balance between carbohydrate and lipid metabolism in the liver”", "note": "Whole data set: some 18,000 sequences, median “log2 normalized intensity” near 0.39, cut for the highest 2% near 6.6. Many of the other results were omitted from the sample, so the highest values are more common in it than they were.", "data": [{"biological_target": "T1, HNF4alpha2 (COS-7 nuclear extract) (Homo sapiens, UniProt P41235 1-474)", "T1 sequence": "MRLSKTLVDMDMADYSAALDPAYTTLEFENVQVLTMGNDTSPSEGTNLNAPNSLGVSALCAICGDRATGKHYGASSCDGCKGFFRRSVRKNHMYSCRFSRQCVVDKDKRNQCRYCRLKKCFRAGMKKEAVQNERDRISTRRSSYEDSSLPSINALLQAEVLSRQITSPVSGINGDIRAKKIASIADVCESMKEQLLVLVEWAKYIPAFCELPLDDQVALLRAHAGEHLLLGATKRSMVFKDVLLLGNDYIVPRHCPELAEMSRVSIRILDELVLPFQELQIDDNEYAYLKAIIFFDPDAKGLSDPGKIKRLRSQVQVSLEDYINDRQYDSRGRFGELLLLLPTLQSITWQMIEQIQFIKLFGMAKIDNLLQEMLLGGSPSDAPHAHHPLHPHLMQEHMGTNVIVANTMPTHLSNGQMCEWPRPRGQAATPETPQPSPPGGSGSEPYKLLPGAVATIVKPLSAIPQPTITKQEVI", "assay": "protein-binding microarray; COS-7 nuclear extract on double-stranded Agilent 4x180k PBM; binding buffer, salt, pH and temperature not given in the material; high values mean tight binding", "details": "chain copies: 2; label: 3' end of strand 1 on the slide; dsDNA, one strand shown", "summary_of_the_method": "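Binding signal is the background-corrected, normalized gProcessedSignal calculated by Agilent software. It was measured by applying nuclear extracts of COS-7 cells transiently transfected with a human HNF4α isoform expression vector to a custom Agilent SurePrint G3 4x180k array of ~44,000 double-stranded ~60-nt test sequences in quadruplicate, then imaging bound HNF4α on an Agilent G2565CA scanner at 2-µm resolution.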", "units": {"binding signal": "log2 normalized intensity"}, "values": [{"sequence": "ACGTGGCAATCATTCTGTCTGCCTTCAGGCGCCTAGGGAGATTAGAGTATCGGTCGA", "binding signal": -0.947}, {"sequence": "TGGGCCCACAGATGATCAAAGGTCAGTCTTGCCTAGGGAGATTAGAGTATCGGTCGA", "binding signal": 6.53}, {"sequence": "CAGTTTTTGTTTGCACCTCACAGGAAGAACGCCTAGGGAGATTAGAGTATCGGTCGA", "binding signal": 1.15}, {"sequence": "TGTCACACACAGACTTGGGTTCAAAGAGCAGCCTAGGGAGATTAGAGTATCGGTCGA", "binding signal": 3.94}, {"sequence": "AAGGTGTATGTGGACTTTCAACTGCAGGGGGCCTAGGGAGATTAGAGTATCGGTCGA", "binding signal": 3.47}, {"sequence": "CGAGCATGGCCGCTCCGCGAGGTGAGCCATGCCTAGGGAGATTAGAGTATCGGTCGA", "binding signal": 0.717}, {"sequence": "AGGGAATTTCTAGGTTTGATCTTTGCCCTAGCCTAGGGAGATTAGAGTATCGGTCGA", "binding signal": 6.85}, {"sequence": "CCCTGCCACTCTTTTTTAGACTTTGACCTCGCCTAGGGAGATTAGAGTATCGGTCGA", "binding signal": 10}, {"sequence": "CTATTGCAGTAACGGCAGGGTTGTGCAGGAGCCTAGGGAGATTAGAGTATCGGTCGA", "binding signal": 0.453}, {"sequence": "GCTAAGAGACAGCTCCACAGCTGGACTTTGGCCTAGGGAGATTAGAGTATCGGTCGA", "binding signal": 5.15}, {"sequence": "AGCAGGCAGAGGTCAATGTCCACACCCCAGGCCTAGGGAGATTAGAGTATCGGTCGA", "binding signal": 4.6}, {"sequence": "GTGTGACCTTTGCCTTCTTGACATCTCTCTGCCTAGGGAGATTAGAGTATCGGTCGA", "binding signal": 4.43}, {"sequence": "CAACCAAGTCCATCTGTATTGCCTCCTTTGGCCTAGGGAGATTAGAGTATCGGTCGA", "binding signal": 1.08}, {"sequence": "AGTTTGACTCCAAAGGGCTGGAGACTGAGTGCCTAGGGAGATTAGAGTATCGGTCGA", "binding signal": -0.509}, {"sequence": "TTGAAGCTCCAAGATAGGAATGTACATAATGCCTAGGGAGATTAGAGTATCGGTCGA", "binding signal": 1.11}, {"sequence": "CCAGGTTCCAAAGGTCACCCGTATTCCTTAGCCTAGGGAGATTAGAGTATCGGTCGA", "binding signal": 6.63}, {"sequence": "TGTGTTTCCACAAACACAGATCAGATATGAGCCTAGGGAGATTAGAGTATCGGTCGA", "binding signal": -0.462}, {"sequence": "GTAGGGCCAATCTCTGGCATGTATTTATCAGCCTAGGGAGATTAGAGTATCGGTCGA", "binding signal": 0.384}, {"sequence": "GGACCTGAGGCTTTTGAGTCAATAATGGACGCCTAGGGAGATTAGAGTATCGGTCGA", "binding signal": 1.21}, {"sequence": "GAATCTACAGAATTCTCATGGAGGACTTTGGCCTAGGGAGATTAGAGTATCGGTCGA", "binding signal": 2.77}, {"sequence": "ATCCACCCATCCAAAGGTCAGCAATCTCAAGCCTAGGGAGATTAGAGTATCGGTCGA", "binding signal": 2.93}, {"sequence": "AAGAGACTTTGCCCTTTTTTTCTCTCCCCTGCCTAGGGAGATTAGAGTATCGGTCGA", "binding signal": 3.42}, {"sequence": "TCTCTCTCTCTTTCTTCCCCCACTCCAAGTGCCTAGGGAGATTAGAGTATCGGTCGA", "binding signal": 5.09}, {"sequence": "CTGATCAAAGGTCATTGGTATTGATAGCGCGCCTAGGGAGATTAGAGTATCGGTCGA", "binding signal": 4.8}, {"sequence": "GAGTGGACTTTGGCTTATGCAAATGTTATGGCCTAGGGAGATTAGAGTATCGGTCGA", "binding signal": 4.25}, {"sequence": "ATGCTGGTCTCCTTGCCCCACCCCCCACCCGCCTAGGGAGATTAGAGTATCGGTCGA", "binding signal": 7.6}, {"sequence": "GTCTGATCTTCCTGAGGAGAGCAAAGATCAGCCTAGGGAGATTAGAGTATCGGTCGA", "binding signal": 2.54}, {"sequence": "TGTGAAGAGTGTGGACTTTCACCTCCACCAGCCTAGGGAGATTAGAGTATCGGTCGA", "binding signal": 6.06}, {"sequence": "TGGGTATGTCTGTAGGTAAGCACAAAGTACGCCTAGGGAGATTAGAGTATCGGTCGA", "binding signal": 1.92}, {"sequence": "ACTCATTTCACATTGGTGCCCTTTGCCTTTGCCTAGGGAGATTAGAGTATCGGTCGA", "binding signal": 3.97}, {"sequence": "CTCCTGGACTTTGGTCTCATGGGCCTAAACGCCTAGGGAGATTAGAGTATCGGTCGA", "binding signal": 4.65}, {"sequence": "AAAAAAAAAAATTACTGACCCTTGCACTGTGCCTAGGGAGATTAGAGTATCGGTCGA", "binding signal": 4.58}, {"sequence": "GGGTATGAATTTAACCTTTGCTCTCTGAAAGCCTAGGGAGATTAGAGTATCGGTCGA", "binding signal": 5.68}, {"sequence": "AGGGGTTACTAGTGAGTTGGACTTTGGACCGCCTAGGGAGATTAGAGTATCGGTCGA", "binding signal": 11.6}, {"sequence": "GAACTTTGACTTATTTAGTAGTGGCAAGAGGCCTAGGGAGATTAGAGTATCGGTCGA", "binding signal": 2.7}, {"sequence": "AGGACTTTGGACCGTCTTGTGGATCCTTGGGCCTAGGGAGATTAGAGTATCGGTCGA", "binding signal": 4.73}, {"sequence": "AACTTTGTTTGAGTTCCAAAGTCCATGTTCGCCTAGGGAGATTAGAGTATCGGTCGA", "binding signal": 6.61}, {"sequence": "TGTTTCCAATAGGTTTGATTTCAGCATGTTGCCTAGGGAGATTAGAGTATCGGTCGA", "binding signal": 1.59}, {"sequence": "TTTGTTGCCTCTTTTCTGCTTTTGGAATTTGCCTAGGGAGATTAGAGTATCGGTCGA", "binding signal": 2.71}, {"sequence": "TCCTGCCTTGGAGAAGTGAACTTTGCCCTCGCCTAGGGAGATTAGAGTATCGGTCGA", "binding signal": 10.2}, {"sequence": "GGTGGACTTTGGCCGTGAAGCCGTCCTGTCGCCTAGGGAGATTAGAGTATCGGTCGA", "binding signal": 5.03}, {"sequence": "TCAGCCCACAGGTCAATCCAGGTTGCTGCCGCCTAGGGAGATTAGAGTATCGGTCGA", "binding signal": -0.646}]}]}
